The structures appear in SMILES notation. Results filed as inconclusive are left out. Activity calls are given as the source filed them. The call rests on the fitted dose curve; in most records, active means well fitted inhibition curve with a large enough effect; inconclusive means small, poorly fitted or top-dose-only effect; inactive means flat fitted curve, though single readings scatter.

Holding throughout (assay): qHTS profiling for inhibitors of Plasmodium falciparum proliferation (AID 504749); further: nearly all actives have a fitted effect of over 60% in size
What all share (settings): P. falciparum in erythrocytes, SYBR Green DNA, 72 h; series mostly up to 28.7 µM
A general note: Quantitative high-throughput screening tests each substance at several concentrations.

One assay has as its system ATS95. A digest of the protocol: (§1)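 Parasite proliferation within erythrocytes, 72 h exposure. Endpoint: SYBR Green I fluorescence after overnight lysis at room temperature. Controls: 0.29 uM artemisinin, DMSO.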
Another assay concerns C2A. A digest of the protocol: as §1
In a further assay the test system is CP185. A digest of the protocol:
as §1

The subject of the next assay is CP192. The procedure, abridged:
as §1

A further assay concerns CP194. A digest of the protocol:
as §1

A further assay concerns CP201. A digest of the protocol:
as §1

The subject of a further assay is CP203. The procedure, abridged:
as §1

In another assay the test system is CP211. A digest of the protocol: as §1
In another assay the test system is CP217. The procedure, abridged:
as §1

For the next assay, the system named is CP237. A digest of the protocol:
as §1

The test system of another assay is CP238. The procedure, abridged:
as §1

A further assay relates to CP247. The procedure, abridged: as §1
The next assay deals with CP252. A digest of the protocol:
as §1

The test system of the next assay is CP260. The procedure, abridged:
as §1

In the next assay the test system is CP262. The procedure, abridged:
as §1

For the next assay, the system named is CP265. A digest of the protocol: as §1
For a further assay, the system named is CP250. A digest of the protocol:
as §1

The subject of a further assay is CP256. The procedure, abridged:
as §1

In a further assay the test system is CP191. The procedure, abridged:
as §1

The next assay deals with CP215. A digest of the protocol:
as §1
Potency means the concentration at half of the fitted maximal effect.

Consider `N#CC(C#N)=Cc1ccc(O)c(O)c1`, for which the Potency result with ATS95, in the assay with C2A, in the assay with CP185, in the assay with CP192, in the assay with CP194 and with CP201 was “inactive” throughout. In addition, the Potency result in the assay with CP203, in the assay on CP211, in the assay on CP217, in the assay with CP237, in the assay on CP238 and with CP247 was “inactive” throughout. Moreover, the Potency result with CP252, with CP260, in the assay with CP262 and with CP265 was “inactive” each time.
As for `CC(C)(C)NCC(O)c1cc(Cl)c(N)c(Cl)c1` (stereo not drawn), the Potency result in the assay with C2A, in the assay with CP201, in the assay with CP211, in the assay on CP217, in the assay on CP247 and in the assay on CP250 was “inactive” in each case. Also, the Potency entry with CP256 was “inactive”. Besides, the Potency with CP237 was 7.94 µM (active).
Take `CN1C[C@H](CNC(=O)OCc2ccccc2)C[C@@H]2c3cccc4c3c(cn4C)C[C@H]21`: the Potency was 11.2 µM (active) in the assay on ATS95; 8.91 µM (active) in the assay with C2A; 8.91 µM (active) in the assay with CP185; 9.53 µM (active) with CP211; 7.94 µM (active) in the assay on CP217; 8.91 µM (active) in the assay on CP237. Moreover, the Potency was 11.2 µM (active) with CP238; 10 µM (active) in the assay with CP252; 6.31 µM (active) in the assay on CP256; 11.2 µM (active) in the assay on CP260; 6.75 µM (active) with CP262; 5.62 µM (active) in the assay on CP265.
In the case of `Fc1ccc(C(OCCN2CCN(CCCc3ccccc3)CC2)c2ccc(F)cc2)cc1`, the Potency is 7.94 µM (active) with ATS95; 11.2 µM (active) with C2A; 10 µM (active) with CP185; 10 µM (active) in the assay on CP191; 12 µM (active) in the assay with CP203; 13.5 µM (active) with CP211. The Potency with CP217 is 8.91 µM (active); with CP237 it was 10 µM (active); in the assay on CP238 it was 12.6 µM (active); with CP247, 10 µM (active); in the assay on CP252 it was 11.2 µM (active); in the assay on CP260, 10 µM (active). Also, in the assay on CP262, the Potency entry was “inactive”.
Consider `c1ccc2c(c1)Nc1ccccc1S2`, for which the Potency in the assay on CP191 was 7.94 µM (active); with CP247, 10 µM (active); in the assay with CP250 it was 4.47 µM (active); in the assay with CP260 it was 10 µM (active). Further, the Potency result in the assay with CP201, in the assay with CP238 and with CP265 was “inactive” in each case.
`CCN(CC)CCN1C(=O)CN=C(c2ccccc2F)c2cc(Cl)ccc21`: the Potency result in the assay with C2A, with CP191, in the assay with CP192, in the assay with CP201, with CP215 and in the assay on CP217 was “inactive” throughout. Besides, the Potency result in the assay on CP247, with CP250, in the assay with CP252, with CP256, in the assay on CP260 and in the assay with CP262 was “inactive” in each case.
As to `CCN(CC)CCOC(=O)C(O)(c1ccccc1)c1ccccc1`, the Potency entry in the assay on ATS95, in the assay on C2A, with CP185, in the assay on CP191, with CP192 and with CP194 was “inactive” throughout. Moreover, the Potency entry with CP201, in the assay with CP203, in the assay on CP211, in the assay on CP217, with CP237 and in the assay on CP238 was “inactive” each time. The Potency result with CP247, in the assay with CP250, with CP252, with CP260, in the assay on CP262 and in the assay with CP265 was “inactive” each time.
For the compound `COc1ccc(C(CN(C)C)C2(O)CCCCC2)cc1` (stereo not drawn), the Potency entry in the assay on ATS95, in the assay on C2A, with CP185, with CP191, with CP192 and in the assay with CP201 was “inactive” in each case. For the same compound, the Potency entry with CP211, with CP215, in the assay on CP217, with CP238, in the assay on CP247 and with CP250 was “inactive” in each case. The Potency result with CP252, in the assay with CP256, in the assay with CP260 and in the assay on CP262 was “inactive” throughout. In the assay with CP237, the Potency is 7.08 µM (active).

For the origin of these results see PubChem BioAssay (NCATS).
